High-throughput results as filed in PubChem BioAssay.
HT1080-NT tox = kills 2HG-producing HT-1080-NT fibrosarcoma cells; actives 1.6% (n = 360,000); HT-1080-NT fibrosarcoma viability, CellTiter-Glo ATP luminescence, 48 h; Potency, µM (highest dose often 46.1 µM), inactives show top-dose activity, negative = less viability, actives largely listed as cytotoxic;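 also: NT is the 2HG producing partner of a matched IDH1 knockdown line; potency is read from the fitted curve at half-maximal effect; 0% = DMSO-treated cells and -100% = media-only wells without cells; nearly all actives have a fitted effect of over 55% in size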
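A 48-hour cytotoxicity screen used HT-1080-NT cells plated 2 hours before compound delivery. ATP-based CellTiter-Glo luminescence measured viability, normalized to DMSO and no-cell controls.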
HT1080 IDH1KD tx = HT-1080 IDH1 knockdown cell toxicity (counter line). HT-1080 IDH1 knockdown viability, ATP luminescence, 48 h. Potency, µM (doses to about 46.1 µM), inactives show at the highest dose activity, negative = toxicity, usual class: cytotoxic. actives 2% (n = 360,000). AID 686971;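 also: potency is read from the fitted curve at half-maximal effect; 0% = DMSO wells and -100% = cell-free medium wells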
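In this qHTS, HT-1080 cells depleted of IDH1 are exposed for 48 h at 37 °C to compound titrations. Toxicity is scored from CellTiter-Glo luminescence, with DMSO as full viability and medium alone as none.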
IL1B secr inh = blocks inflammasome-driven IL-1 beta release | THP-1 LPS/ATP IL-1B secretion, AlphaLISA, 16 h; hits give low values | activity change, % at 57.5 µM | actives 4.7% (n = 360,000); in the data active = activity change below about -50%; inconclusive = mostly about -30% to -49%
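Secreted IL-1B measured by AlphaLISA bead assay after 16 h compound exposure of THP-1 cells; compounds (final up to 57.5 uM) added 1 h before LPS (250 ng/mL) and ATP (1.25 mM) stimulation; lower signal means less secretion.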
DT40 TDP1 no CPT = qHTS for Inhibitors of human tyrosyl-DNA phosphodiesterase 1 (TDP1): qHTS in cells in absence of CPT | DT40 Tdp1-/- hTDP1 cells, no CPT, ATP luminescence, 48 h | Potency, µM (titrated, usually from 46.2 µM), for inactives: at the highest dose activity change, negative = growth inhibition, hits mostly inhibitors | actives 15% (n = 420,000); also: potency is read from the fitted curve at half-maximal effect; nearly all actives have a fitted effect of over 55% in size
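A cellular qHTS used chicken DT40 cells lacking endogenous Tdp1 but carrying stably transfected human TDP1. Compounds were applied without camptothecin, and cell growth kinetics were judged by ATP-dependent luminescence after ≥48 hr.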
ELG1 DNA repair = blocks ELG1-dependent DNA repair in HEK293T cells; HEK293T ELG1-luciferase reporter, luminescence, 16 h; DNA damage induced by 5-fluorouridine; Potency, µM (top dose mostly 46.1 µM), without a hit: top-dose activity change, negative = inhibition, usual class: inhibitors; actives 2.3% (n = 330,000); also: potency is read from the fitted curve at half-maximal effect; nearly all actives have a fitted effect of over 55% in size
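Reporter activity after DNA damage by 5-fluorouridine is monitored. Compound-treated cells incubate 16 hr at 37 °C, then ONE-Glo is added for 30 min before luminescence reading.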
TDP1 cell CPT = DT40-hTDP1 cell growth loss with CPT | chicken DT40 Tdp1-/-;hTDP1 cells + 20 nM CPT, ATP luminescence, 48 h | actives 12% (n = 420,000) | Potency, µM (titrated, usually from 46.2 µM), inactives show at the top dose activity change, negative = growth inhibition, usual class: inhibitors; also: potency is read from the fitted curve at half-maximal effect; nearly all actives have a fitted effect of over 55% in size
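Cell growth measured by CellTiter-Glo luminescence after a minimum 48 h, 37 C compound exposure with 20 nM CPT in Tdp1-knockout DT40 cells stably expressing hTDP1, seeded 400/well; qHTS titration format.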
The depositor's hits bear a star; ? = inconclusive; nt = not tested or not shown; [ ] = dose if it differs, or a comment. Most compounds without a hit are left out; they make up all but 19% or so of the library. Unless noted, calls follow the shape of the dose curve; as a rule, active = well fitted curve in the direction sought with a large enough effect; inconclusive = small, poorly fitted or top-dose-only effect, or another doubt; inactive = no such curve, though single readings can be large; an effect the other way counts as inactive or inconclusive. Unless noted, % is scaled to controls: 0 for no effect and ±100 for the full control effect.

SMILES	HT1080-NT tox	HT1080 IDH1KD tx	IL1B secr inh	DT40 TDP1 no CPT	ELG1 DNA repair	TDP1 cell CPT
Cc1ccccc1C(=O)N1CCN(c2ccc(NC(=O)c3ccc4c(c3)OCCO4)cc2)CC1	?	-10%	?	23µM*	?	?
COc1ccc(S(=O)(=O)N2CCCCC2)cc1NC(=O)Cn1cnc2c1c(=O)n(C)c(=O)n2C	4%	9%	14	-21%	12%	3%
O=C1/C(=C/N(C(=O)c2ccco2)c2ccc(Br)cc2)Sc2ccccc21	?	?	-14	15µM*	?	?
O=C(NCC(c1ccco1)N1CCCCC1)C(c1ccccc1)c1ccccc1 (stereo not drawn)	1%	-6%	?	?	?	16µM*
CC(C)(C)OC(=O)NCc1ccc(CNC(=O)c2[nH]cnc2C(=O)NCC(=O)OCc2ccccc2)cc1	-27%	-23%	-1	?	8.2µM*	?
O=C(NCc1ccccc1Cl)[C@H]1CCCN1C(=O)[C@H]1CCCN1C(=O)c1cccc2ccccc12	-1%	0%	-3	?	nt	-20%
COc1ccccc1CNC(=O)CCn1cnc2ccccc2c1=O	nt	nt	nt	-22%	nt	-3%
COc1ccc(C(=O)Nc2ccc(S(=O)(=O)N(C)c3ccccc3)cc2)cc1	-17%	?	-65*	16µM*	nt	-25%
COc1cccc(CNC(=O)CCc2cn(Cc3ccccc3Cl)c3ccccc23)c1	nt	nt	nt	18µM*	nt	?
CCOc1ccc(CCNC(=O)CCc2c(C)nc3c(c(C)nn3-c3ccccc3)c2C)cc1OCC	nt	nt	nt	13µM*	nt	15µM*
CCn1c(=O)c2cc(C(=O)N3CCN(c4cccc(OC)c4)CC3)sc2c2ccccc21	nt	nt	nt	13µM*	nt	18µM*
CN(CCCn1cnc2c(OCc3ccccc3)ncnc21)Cc1ccco1	-2%	6%	-15	-14%	nt	-22%
CCn1c(=O)cc(SCC(=O)N2CCN(c3cc(C)ccc3C)CC2)c2ccccc21	nt	nt	nt	?	nt	16µM*
COc1ccc(NC(=O)Cn2c(NCC(C)O)nc3ccccc32)cc1Cl (stereo not drawn)	1%	2%	-3	-1%	10%	-4%
N#CCCN(C(=O)Nc1ccccc1)C1CCCCC1	4%	0%	21	3%	nt	2%
COc1ccc(-c2cn3c(n2)sc2cc(C(=O)N4CCCCC4)ccc23)cc1	nt	nt	nt	21µM*	nt	?
COc1ccccc1-c1cccc([C@@H]2C[C@H]3[C@H](CON3C)CN2Cc2cc(Cl)cc(Cl)c2)c1	-4%	-1%	1	?	nt	?
Cn1cnc(S(=O)(=O)N2CCC(C(=O)NCc3ccccc3Cl)CC2)c1	nt	nt	nt	-5%	nt	6%
Cc1cccc(C(=O)Nc2ccc(C(=O)OCc3cc(=O)n4c(C)csc4n3)cc2)c1	nt	nt	nt	16µM*	nt	?
c1coc(CNc2c3c(nc4ccccc24)CCC3)c1	-7%	-13%	-74*	23µM*	-17%	16µM*
COc1ccc(CNC(=O)C(C)n2c(=O)cc(C)c3c(C)nn(-c4ccccc4)c32)cc1 (stereo not drawn)	nt	nt	nt	-19%	nt	-26%
CCc1ccc(-n2nc3ccc(NC(=O)c4ccc5c(c4)OCO5)cc3n2)cc1	-24%	?	8	?	?	21µM*
COc1ccc2[nH]c(CCc3nc4c(OC)c(OC)ccc4[nH]3)nc2c1OC	nt	nt	nt	0%	nt	-18%
Cc1cnc(/C=C/c2ccc(N(C)C)cc2)cn1	nt	nt	nt	2.8µM*	nt	3.2µM*
CCCCn1c(=N)n(CCOc2ccc(C)cc2)c2ccccc21	?	?	nt	5.8µM*	?	4.6µM*
SMILES	HT1080-NT tox	HT1080 IDH1KD tx	IL1B secr inh	DT40 TDP1 no CPT	ELG1 DNA repair	TDP1 cell CPT
CCOc1cc(C(=O)Nc2ccc3c(c2)OCO3)ccc1OC(F)F	-11%	-14%	-65*	11µM*	?	15µM*
Cc1cc(C)nc(SCc2ccc(C(=O)N/N=C/c3ccc(C(=O)O)cc3)cc2)n1	2%	4%	-10	-20%	-2%	-5%
CN1CCN(C(=O)C2=C[C@@H](c3coc4ccccc4c3=O)C[C@@H](OCc3ccc(CO)cc3)O2)CC1	7%	14%	12	-8%	-4%	2%
O=C(NCCc1ccccc1)c1ccc(Cl)cc1[N+](=O)[O-]	11%	-5%	-8	-14%	?	-2%
O=C(NCc1ccco1)c1cc(-c2ccc3c(c2)OCO3)on1	2.2µM*	?	0	-20%	?	-7%
CCc1ccc(NC(=O)CC2C(=O)N(c3cccc(C)c3)C(=O)N2Cc2ccc(F)cc2)cc1 (stereo not drawn)	nt	nt	nt	-98%	nt	?
O=c1c2cc(NC(=S)N3CCCCCC3)ccc2nc2n1CCCCC2	-2%	-10%	14	?	?	-21%
CCOC(=O)Nc1csnn1	11%	-8%	20	-3%	?	1%
CCc1nnc(NC(=O)CC23CC4CC(CC(Br)(C4)C2)C3)s1	10%	5%	-15	-2%	9%	-2%
C[C@@H](C(=O)Nc1ccc2ccccc2c1)[C@H]1C[C@]1(C)[C@H](NC(=O)OCc1ccccc1)c1ccccc1	-10%	-5%	?	16µM*	?	18µM*
CN(C)c1ccc(CNS(=O)(=O)c2ccc(-c3cc(C(F)(F)F)on3)s2)cc1	nt	nt	nt	7%	nt	-5%
CCOC(=O)c1cc(C)sc1NC(=O)CN1CCN(C(=O)c2ccco2)CC1	-7%	-16%	0	?	3%	23µM*
O=[N+]([O-])c1ccc(CSC2=NCCN2)cc1	-1%	1%	?	21µM*	10%	21µM*
COc1ccc2c(c1)OC[C@H]1[C@H]2N2C(=O)CN(Cc3ccccc3)C(=O)[C@@]2(C)[C@H]1c1ccccc1	-1%	-1%	-54*	?	nt	18µM*
O=C(CCc1ccccc1)Nc1cc2c3c(c1)CC(=O)N3CCC2	5%	-17%	1	?	?	-20%
O=C(NNc1ccc([N+](=O)[O-])cc1)Nc1ccccc1	-4%	-6%	-5	?	0%	1%
